Measured potencies and affinities stand elsewhere.
Legend:
Staphylococcus aureus = conditions: Concentration 32 ug.mL-1; ASSAY_TEST Inhibition of Bacterial Growth; detection method Absorption (OD600); MEDIA CAMHB; plate type 384well; NBS; CORNING #3640; time 18 hr
Escherichia coli = conditions: Concentration 32 ug.mL-1; ASSAY_TEST Inhibition of Bacterial Growth; detection method Absorption (OD600); MEDIA CAMHB; plate type 384well; NBS; CORNING #3640; time 18 hr

Row | Compound | Inhibition (Staphylococcus aureus) [%] | Inhibition (Escherichia coli) [%]
1 | COc1cccc(C(=N)Nc2cc(C(=O)Nc3cc(C(=O)Nc4cc(C(=O)NCCCN5CCOCC5)n(C)c4)n(C)c3)n(C)c2)c1.O=C(O)C(F)(F)F.O=C(O)C(F)(F)F | 26.72 | -6.36
2 | CN(C)CCCNC(=O)c1cc(NC(=O)c2cc(NC(=O)c3cc4ccccc4cn3)cn2C)cn1C.O=C(O)C(F)(F)F | 20.5 | -10.84
3 | Cc1ncc(CNc2ccc(C(F)(F)F)cc2)c(N)n1 | -6.95 | -11.04
4 | COc1cccc(C(=N)Nc2cc(C(=O)Nc3cc(C(=O)Nc4cc(C(=O)NCCCN(C)C)n(C)c4)n(C)c3)n(C)c2)c1.O=C(O)C(F)(F)F.O=C(O)C(F)(F)F | -1.63 | -2.32
5 | CN(C)CCCNC(=O)c1cc(NC(=O)c2cc(NC(=O)c3cc(NC(=N)N)cn3C)cn2C)cn1C.O=C(O)C(F)(F)F.O=C(O)C(F)(F)F | 14.94 | -3.99
6 | CC(=O)Nc1cc(C(=O)Nc2cc(C(=O)Nc3cc(C(=O)NCCCN(C)C)n(CCC(C)C)c3)n(C)c2)n(C)c1.O=C(O)C(F)(F)F | 9.82 | -19.43
7 | COc1cccc(C(=N)Nc2cc(C(=O)Nc3cc(C(=O)NCCC(=N)N)n(C)c3)n(C)c2)c1.O=C(O)C(F)(F)F.O=C(O)C(F)(F)F | 96.74 | 3.74
8 | COc1cccc(C(=O)Nc2cc(C(=O)Nc3cc(C(=O)Nc4cn(CCCN(C)C)cn4)n(C)c3)n(C)c2)c1.O=C(O)C(F)(F)F | 20.04 | -11.39
9 | Cn1cc(NC(=O)c2cc(NC(=O)c3cc(NC(=O)c4ccc(Cl)cc4Cl)cn3C)cn2C)cc1C(=O)NCCN1CCOCC1.O=C(O)C(F)(F)F | 45.87 | -8.53
10 | CC(=O)Nc1cc(C(=O)Nc2cc(C(=O)Nc3cc(C(=O)NCCCN(C)C)n(C)c3)n(C)c2)n(C)c1.O=C(O)C(F)(F)F | 20.29 | -5.37
11 | Cc1ncc(Cn2cc(CCCCO)nn2)c(N)n1 | 1.62 | -20.02
12 | COC(=O)CCC(=O)Nc1cc(C(=O)Nc2cc(C(=O)NCCC(=N)N)n(C)c2)n(C)c1.O=C(O)C(F)(F)F | 0.86 | -6.39
13 | CC(C)c1sc(NC(=O)c2cc(NC(=O)c3cc(NC(=O)c4cnc(Cl)c(Cl)c4)cn3C)cn2C)nc1C(=O)NCCCN(C)C.O=C(O)C(F)(F)F | 50.09 | -19.66
14 | CC(C)n1cc(NC(=O)c2cc(NC(=O)c3cc(NC=O)cn3C(C)C)cn2C)cc1C(=O)NCCCN(C)C.O=C(O)C(F)(F)F | 2.98 | -12.14
15 | COC(=O)CCC(=O)Nc1cc(C(=O)Nc2cc(C(=O)NCCN3CCOCC3)n(C)c2)n(C)c1.O=C(O)C(F)(F)F | 3.68 | -5.38
16 | CN(C)CCCNC(=O)c1cc(NC(=O)c2cc(NC(=O)c3cc(NC(=N)c4ccccc4)cn3C)cn2C)cn1C.O=C(O)C(F)(F)F.O=C(O)C(F)(F)F | 0.44 | -15.33
17 | Cc1ncc(CNc2ccccc2F)c(N)n1 | 17.82 | -3.65
18 | COc1ccc(CC(=O)Nc2cc(C(=O)Nc3cc(C(=O)Nc4cn(CCCN(C)C)cn4)n(C)c3)n(C)c2)cc1.O=C(O)C(F)(F)F | 6.27 | -5.32
19 | CC(C)CCc1sc(NC(=O)c2cc(NC(=O)c3cc(NC(=O)c4ccc(C(=O)O)cc4)cn3C)cn2C)nc1C(=O)NCCCN(C)C.O=C(O)C(F)(F)F | 8.57 | -17.53
20 | COCCOC1CCN(C(=O)c2cc(NC(=O)c3cc(NC(=O)c4ccc(/C=C/c5ccc(OC)cc5)cc4)cn3C)cn2C)CC1.O=S(=O)(O)O | 99.55 | 96.85
21 | Cc1ccc(S(=O)(=O)NCCc2cn(Cc3cnc(C)nc3N)nn2)cc1 | 16.06 | -13.92
22 | CC(C)CCc1sc(N)nc1C(=O)Nc1cc(C(=O)Nc2cc(C(=O)NCCN3CCOCC3)n(C)c2)n(C)c1.O=C(O)C(F)(F)F | 26.32 | -8.65
23 | COC(=O)CCC(=O)Nc1cc(C(=O)Nc2cc(C(=O)NCCCN(C)C)n(C)c2)n(C)c1.O=C(O)C(F)(F)F | 5.2 | -12.96
24 | CC(C)c1sc(N)nc1C(=O)Nc1cc(C(=O)Nc2cc(C(=O)NCCN3CCOCC3)n(C)c2)n(C)c1.O=C(O)C(F)(F)F | 1.1 | -18.06
25 | CCOC(=O)CCC(NC(=O)c1ccc(NCc2cn(Cc3cnc(C)nc3N)nn2)cc1)C(=O)OCC (stereo not drawn) | -1.1 | -21.48
26 | Cc1ncc(Cn2cc(CCCN)nn2)c(N)n1.Cl | 14.19 | -28.01
27 | Cc1ncc(CNc2ccc(Cl)cc2)c(N)n1 | -1.15 | 2.07
28 | Cn1cc(NC(=O)c2cc(NC(=O)CCC(=O)O)cn2C)cc1C(=O)NCCN1CCOCC1.O=C(O)C(F)(F)F | -10.46 | -3.43
29 | CCOC(=O)c1cc(NC(=O)c2cc(NC(=O)c3nc(N)sc3CCC(C)C)cn2C)cn1C | 16.22 | -10.89

Source: ChEMBL document CHEMBL4513139, “CO-ADD screening of University of Strathclyde (UK) compounds”
